# Source: PubChem (several laboratories)
# Autofluor counter: flagged as autofluorescent in microsphere protease counterscreen. compound autofluorescence counterscreen, microsphere flow cytometry; hits give high values. fluorescence intensity (test concentration not listed). 360,000 tested, 3.1% active. AID 624483; in the data active = fluorescence intensity above about 16000; inconclusive = no clear call, values can overlap the other calls
# FBA Mtb inh: Mtb fructose-bisphosphate aldolase inhibition. P9WQA3. purified M. tuberculosis FBA, fluorescence read-out. inhibition, % at 1 µM. 360,000 tested, 2.3% active; in the data active = inhibition above about 27%;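 also: 0% = vehicle and 100% = reference inhibitor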
# Target sequence (P9WQA3 whole entry, looked up): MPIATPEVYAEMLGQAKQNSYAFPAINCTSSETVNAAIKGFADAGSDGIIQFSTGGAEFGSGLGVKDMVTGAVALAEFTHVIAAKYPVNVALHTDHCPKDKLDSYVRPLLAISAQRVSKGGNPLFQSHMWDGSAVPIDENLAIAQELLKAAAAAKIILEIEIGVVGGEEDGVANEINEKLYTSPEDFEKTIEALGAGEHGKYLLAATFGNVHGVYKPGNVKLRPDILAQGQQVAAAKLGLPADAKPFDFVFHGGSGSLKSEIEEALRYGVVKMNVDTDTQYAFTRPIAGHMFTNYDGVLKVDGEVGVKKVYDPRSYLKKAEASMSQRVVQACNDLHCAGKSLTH
# GDH-TPI inh: GDH-TPI coupled enzyme inhibition counter-screen. AID 588335. 360,000 tested, 1.2% active. GDH-TPI coupled enzyme counterscreen, NADH absorbance. inhibition, % at 4.8 µM; in the data active = inhibition above about 30%;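 also: 0% = DMSO wells and 100% = wells lacking the enzyme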
# BoNT A protease: inhibitors of Botulinum neurotoxin A light chain protease; multiplex microsphere protease substrate cleavage, flow cytometry; inhibition, % at 10 µM; 360,000 tested, 0.17% active; AID 588499; also: plate controls were buffer without enzyme for full effect and enzyme alone for no effect
# Anthrax LF inh2: inhibitors of Bacillus anthracis lethal factor protease. inhibition, % at 10 µM. 360,000 tested, 0.12% active. P15917. AID 588501. multiplex microsphere protease cleavage assay, LF; also: plate controls were buffer without enzyme for full effect and enzyme alone for no effect
# BoNT F protease: blocks Botulinum neurotoxin F light chain protease; Multiplex microsphere protease cleavage assay, flow cytometry; inhibition, % at 10 µM; 360,000 tested, 0.22% active; AID 588497; in the data active = inhibition above about 35%, passing the limit was not always enough; inconclusive = no clear call, values can overlap the other calls; also: plate controls were buffer without enzyme for full effect and enzyme alone for no effect
# * marks the source's active call; other numbers are inactive results; ? = inconclusive; nt = no result shown; + = active, no number. Sampled rows, rich in hits. Any-hit rate of the full collection: about 6.6%. Rule as the data show it, unless noted: active = inhibition above about 30%; inconclusive = no clear call, values can overlap the other calls; inactive = below that.
SMILES,Autofluor counter,FBA Mtb inh,GDH-TPI inh,BoNT A protease,Anthrax LF inh2,BoNT F protease
CCOc1cc(CNn2cnnc2)cc(Cl)c1OCC(=O)NC(C)(C)C,3300,1,1,-3,6,?
C#Cc1ccccc1OCCCN1CCC(C(O)(c2ccccc2)c2ccccc2)CC1,6643,nt,nt,-1,-6,-6
COc1cc(C)c(Cl)cc1S(=O)(=O)NCCCN1CCOCC1,10691,5,9,2,0,5
Cc1noc(NS(=O)(=O)c2ccc(NC(=O)CSc3nc4c(cc3C#N)CCCCC4)cc2)c1C,24886*,1,2,-3,-2,-7
CC1Cc2cc(/C(O)=C3/C(=O)C(=O)N(CCCn4ccnc4)C3c3cccnc3)ccc2O1 (stereo unspecified),17226*,-1,19,-3,-4,-5
COc1ccc(-n2c(SC)nc(O)c(Cc3ccccc3)c2=O)cc1,22787*,-3,6,?,0,-2
CSCCC(NC(=O)C1CC1)c1nc2ccccc2[nH]1 (stereo unspecified),20590*,1,2,0,0,-3
O=C(OC(C(=O)Nc1cccc(C(F)(F)F)c1)c1ccccc1)C1CCCCC1 (stereo unspecified),2324,-1,3,0,-1,1
N#Cc1c(-c2ccccc2Cl)c2c([nH]c1=O)-c1ccccc1OC2,nt,+,27,nt,nt,nt
Cn1c(NC(=O)/C=C/c2ccccc2)cc(=O)n(C)c1=O,10271,-1,62*,0,0,-4
CCN(CC)S(=O)(=O)c1ccc(N/N=C/c2ccc(O)cc2O)nc1,2241,-2,40*,0,-1,-9
CC(=O)NC(c1ccccc1)c1cccnc1 (stereo unspecified),16197*,-5,14,0,-1,-1
CCOC(=O)C1=CN(C)C=C(C(=O)OCC)C1c1ccsc1,9481,+,9,1,20,5
O=c1cccc2n1Cc1cc3ccccc3nc1-2,3067,+,32*,0,2,-6
CCOC(=O)Cc1csc(NC(=O)c2csc(C)c2)n1,20408*,-1,1,-1,1,-1
NCCc1nnc(SCc2ccccc2Cl)o1,3185,2,-5,8,?,45*
O=Cc1cn(CC(=O)Nc2ccc3c(c2)OCO3)c2ccccc12,4343,0,6,-1,-3,-2
O=C(O)C(C=C(Cl)Cl)N1CCOCC1 (stereo unspecified),2912,0,13,0,-6,-2
Nc1c(Cl)ncnc1N/N=C/c1ccncc1,4629,-4,48*,0,-4,-1
CCN(CC)C(=O)C(=O)c1cn(CC(=O)N2CCc3ccccc3C2)c2ccccc12,3151,-3,4,-1,3,-4
COc1ccc(CC(=O)OCC(=O)NC(=O)NC(C)C)cc1,23854*,1,-11,-2,-3,-5
CCc1ccc2c(c1)C(c1ccc(N3CCOCC3)cc1)=NNC(c1ccncc1)=N2,4664,-1,9,-1,3,-5
Cc1ccccc1Cc1c(C)nc2c(C(=O)NCc3ccco3)cnn2c1C,17104*,48*,6,-4,-4,-5
O=C(Cc1cccc(C(F)(F)F)c1)OCN1C(=O)c2ccccc2C1=O,5274,0,-5,0,2,5
C=CCSc1ncccc1C(=O)NCCc1ccc(Cl)cc1,7097,-1,0,1,-15,20
SMILES,Autofluor counter,FBA Mtb inh,GDH-TPI inh,BoNT A protease,Anthrax LF inh2,BoNT F protease
COc1ccc2c(c1)c(=O)oc1c(C)c(OCc3ccc(C(=O)O)cc3)ccc12,3511,4,5,0,5,13
Cc1oc(-c2cccs2)nc1CS(=O)CC(=O)NCc1ccc2c(c1)OCO2 (stereo unspecified),4910,0,10,-1,1,-6
Cn1cnnc1SC1CCCCC1NS(=O)(=O)c1ccccc1 (stereo unspecified),23278*,3,19,-3,-3,-6
Cn1c(SCc2ccc(F)cc2)nnc1-c1ccccn1,23620*,-1,-3,-3,-2,-2
COc1ccc(/C=N\NC(=O)c2ccccc2Br)cc1COc1ccccc1,5242,-1,12,3,-3,-7
COC(=O)C1=C(C)Nc2ncnn2C1c1ccccn1 (stereo unspecified),21583*,7,4,2,1,2
Cc1nc2ncnn2c(N2CCN(C(=O)Cc3cccs3)CC2)c1C,22223*,-8,12,3,-6,2
